Rows were chosen to be rich in hits. Some 7.3% of all compounds tested hit in one or more screens of this group.
SMN2 splice up – enhancers of SMN2 splice variant expression; HEK293 SMN2-luciferase splicing reporter, luminescence, 30-36 h; Potency, µM (doses to about 46.1 µM), for inactives: at the top dose activity change, positive = activation, hits mostly activators; 210,000 tested, 2.8% active; also: % of control where 0% means no effect; nearly all actives have a fitted effect of over 55% in size
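qHTS luciferase splicing reporter: luminescence rises when SMN2 exon 7 is included in transfected HEK293 cells. Compound exposure lasted 30-36 h at 37C, with 4.5 mM final sodium butyrate as control, followed by a ONE-Glo read.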
ELG1 genotox – genotoxicity induction in ELG1-luciferase HEK293T cells; HEK293T ELG1-luciferase reporter, luminescence, 16 h; Potency, µM (top dose mostly 46 µM), inactives show top-dose activity change, positive = activation, usual class: activators; 330,000 tested, 1.3% active; AID 504466; also: % of control where 0% means no effect; nearly all actives have a fitted effect of over 60% in size
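Cells (2,000/well) expressing the ELG1-luciferase fusion are dosed by pin tool and kept 16 hr at 37 °C, 5% CO2. Signal comes from ONE-Glo luciferase reagent after 30 min at room temperature.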
FLuc modulator – firefly luciferase modulation, counter-screen for miR-21 project; purified FLuc, Km substrates, luminescence inhibition; P08659; 360,000 tested, 6.9% active; Potency, µM (titrated, usually from 57.5 µM), inactives show at the top dose activity change, negative = inhibition, most hits filed as inhibitors;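 also: plate controls were vehicle for no effect and reference inhibitor for full effect; nearly all actives have a fitted effect of over 55% in size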
Target sequence (P08659 whole entry, looked up): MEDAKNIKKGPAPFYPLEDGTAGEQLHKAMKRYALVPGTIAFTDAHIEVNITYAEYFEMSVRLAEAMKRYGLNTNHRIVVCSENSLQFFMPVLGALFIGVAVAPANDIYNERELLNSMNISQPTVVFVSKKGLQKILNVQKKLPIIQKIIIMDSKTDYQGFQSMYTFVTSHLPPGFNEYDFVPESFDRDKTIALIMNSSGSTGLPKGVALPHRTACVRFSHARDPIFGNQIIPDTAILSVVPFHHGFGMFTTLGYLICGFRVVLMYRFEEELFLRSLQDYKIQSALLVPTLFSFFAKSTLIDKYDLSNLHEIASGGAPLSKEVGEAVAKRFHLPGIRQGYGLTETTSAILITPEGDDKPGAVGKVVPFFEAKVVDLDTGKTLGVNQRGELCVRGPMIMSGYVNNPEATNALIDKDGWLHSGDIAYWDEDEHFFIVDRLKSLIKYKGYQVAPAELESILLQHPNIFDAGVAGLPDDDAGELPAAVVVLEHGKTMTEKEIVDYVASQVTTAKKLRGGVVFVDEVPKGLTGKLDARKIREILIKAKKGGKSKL
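Purified P. pyralis luciferase (10nM final) with 10uM D-luciferin and 10uM ATP (Km levels) in 50mM Tris acetate pH 7.5, 10mM Mg acetate, 0.01% Tween-20, 0.05% BSA; qHTS 6-point titration, ~60 µM downward; luminescence read.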
NPC1 prom act – NPC1 promoter activation | 320,000 tested, 2.4% active | Huh7 NPC1 promoter luciferase reporter, 24 h | Potency, µM (titrated, usually from 9.22 µM), for the others: top-dose activation, usual class: activators; also: % of control where 0% means no effect; nearly all actives have a fitted effect of over 60% in size
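Luciferase expression driven by the NPC1 promoter was measured in stably transfected Huh7 cells after a 24 h compound incubation, using a luciferase reagent and a luminescence read.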
Rab9 prom act – activates the Rab9 promoter; AID 485297; Potency, µM (highest dose often 9.22 µM), for the others: top-dose activation, negative = inhibition, most hits filed as activators; 320,000 tested, 2.8% active; Huh7 Rab9 promoter-luciferase reporter, luminescence, 24 h; also: % of control where 0% means no effect; nearly all actives have a fitted effect of over 60% in size
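Luminescence read-out: Huh7 cells stably expressing Rab9-luciferase, treated 24 h with compound at 37 °C, then lysed with luciferase reagent for 10 min at ambient before reading.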
KinaseGlo FLuc – Kinase-Glo luciferase inhibition (counter-screen) | Kinase-Glo luciferase, ATP luminescence, 8 min | Q27757 | Potency, µM (series often up to 38.3 µM), for inactives: top-dose activity change, negative = inhibition, usual class: inhibitors | 200,000 tested, 0.28% active; also: % is scaled to controls: 0 for no effect and ±100 for the full control effect; nearly all actives have a fitted effect of over 60% in size
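Recombinant Kinase-Glo luciferase, 10 uM ATP (linear range), luciferin; imidazole pH 7.2 / KCl / MgCl2 / Tween / BSA buffer; 8 min RT; luminescence.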
* hit, by the source's call; ? = inconclusive; nt = no result shown; [ ] = dose if it differs, or a comment. Calls follow the shape of the dose curve; as a rule, active = well fitted curve in the direction sought with a large enough effect; inconclusive = small, poorly fitted or top-dose-only effect, or another doubt; inactive = no such curve, though single readings can be large; an effect the other way counts as inactive or inconclusive. Potency is read from the fitted curve at half-maximal effect.

SMILES	SMN2 splice up	ELG1 genotox	FLuc modulator	NPC1 prom act	Rab9 prom act	KinaseGlo FLuc
CC1(C(=O)NCCN2CCOCC2)C=CCN1C(=O)c1ccccc1 (stereo not drawn)	?	16.6%	23.9µM*	11.7%	27.5%	-2.7%
O=C(Nc1ccc(N2CCOCC2)cc1)c1nc2ccccc2s1	nt	?	0.239µM*	0.1µM*	0.1µM*	nt
O=C(c1cc(COc2cccc(C(F)(F)F)c2)on1)N1C[C@H]2CC[C@H]1C2	nt	?	15.1µM*	2.82µM*	2.24µM*	nt
COc1ccc(/C=C/C(=O)c2ccccn2)cc1	7.6%	?	0.379µM*	3.98µM*	0.891µM*	3.98µM*
COc1cc(/C=N/NC(=O)c2cccc([N+](=O)[O-])c2)ccc1OCc1ccccc1	-0.5%	-1.5%	10.2%	-1.8%	0.5%	0.4%
O=C(Nc1nc2c(Cl)ccc(Cl)c2s1)c1ccco1	13.7%	17.5%	?	-8.0%	-22.8%	-2.1%
CCOc1ccc2nc(NC(=O)CSc3nc4cccnc4n3C)sc2c1	-27.8%	14.0%	?	1.9%	4.0%	-5.5%
O=C(N/N=C/c1ccccn1)c1cc(-c2ccccc2Cl)n[nH]1	-13.0%	8.2%	23.9µM*	3.3%	-1.6%	-0.4%
COc1ccc(C(=O)Nc2cc(OC)c(Cl)cc2OC)cc1	15.7%	0.5%	21.3µM*	16.3%	9.5%	-2.5%
O=C(Nc1ccc2ccccc2c1)c1ccccc1O	nt	0.231µM*	0.301µM*	3.98µM*	3.55µM*	nt
COc1ccc(-c2csc(NC3OC(=O)c4c3ccc(OC)c4OC)n2)cc1OC (stereo not drawn)	nt	6.0%	-6.3%	-23.0%	-3.9%	nt
COc1ccc(-c2csc(NC(=O)CC(C)C)n2)cc1	-62.8%	14.3%	?	?	?	-3.7%
Cc1ccc(C(C(=O)NC2CCCCC2)N(C(=O)c2csnn2)c2ccccc2F)o1 (stereo not drawn)	nt	-7.8%	2.7%	2.5%	-1.9%	nt
CN(Cc1cccs1)C(=O)CCc1ccc(S(=O)(=O)N2CCOCC2)cc1	-20.4%	-4.3%	2.5%	8.2%	1.6%	-1.3%
CC(=O)N(c1nnc(-c2ccc(C)cc2)s1)C1CCCC1	nt	?	13.5µM*	-0.4%	?	nt
Cc1ccc(C(=O)Nc2ccc3c(c2)OCO3)cc1Cl	nt	4.61µM*	2.39µM*	0.891µM*	2.51µM*	nt
CC(C)(C)c1ccc(C(=O)NCC(=O)OCC(=O)Nc2ccc3c(c2)OCCO3)cc1	4.3%	-1.4%	3.38µM*	7.7%	1.6%	-0.9%
COc1ccc(OC)c(NC(=O)Nc2cccc3ccccc23)c1	-17.1%	6.1%	3.9%	-1.7%	-1.9%	1.5%
CCOc1ccc(NC(=O)C(=O)c2cc(C)n(-c3cc(C)cc(C)c3)c2C)cc1	nt	nt	2.1%	nt	nt	nt
Cc1ccc(-n2c3nc(=O)n(C)c(=O)c-3cc3c(Cl)cccc32)c(C)c1	-5.2%	nt	0.1%	nt	nt	nt
O=C(N/N=C/c1ccccc1)c1ccc(-c2ccccc2)cc1	nt	4.6%	-16.7%	14.7%	?	nt
CCOc1ccc(NC(=O)CCc2c(C)nc3cc(-c4ccc(Cl)cc4)nn3c2C)cc1	-16.9%	nt	6.75µM*	nt	nt	nt
CCOC(=O)Cc1c(C)nc2cc(-c3ccc(C(C)(C)C)cc3)[nH]n2c1=O	-4.9%	?	10.7µM*	1.4%	10.2%	-0.5%
COc1ccccc1-c1cc(NC(=O)COc2ccc(C)c(C)c2)n(-c2ccccc2)n1	nt	nt	-10.5%	nt	nt	nt
Cc1c(NC(=O)COC(=O)c2cc(-c3ccc(-c4ccccc4)cc3)nc3ccccc23)c(=O)n(-c2ccccc2)n1C	0.631µM*	?	0.849µM*	0.631µM*	2.51µM*	0.8%
SMILES	SMN2 splice up	ELG1 genotox	FLuc modulator	NPC1 prom act	Rab9 prom act	KinaseGlo FLuc
O=C(O)c1ccc(NC(=O)c2cc3ccccc3o2)cc1	6.31µM*	?	2.13µM*	?	?	nt
Cc1cc(=O)n2[nH]c(N)c(N=Nc3ccccc3F)c2n1	-21.5%	-9.1%	?	-4.0%	-1.5%	-2.9%
CCOc1cccc(NC(=O)/C(C#N)=C/c2cccnc2)c1	nt	0.2%	16.9µM*	-5.7%	-0.7%	nt
CC(C)Cn1c(C(C)NC(=O)Cc2ccccc2)nc2ccccc21 (stereo not drawn)	-15.1%	?	0.8%	-2.4%	-3.4%	5.5%
COc1ccc(-c2nc(SCC(=O)Nc3ccc4c(c3)OCCO4)c(-c3ccc(F)cc3)[nH]2)cc1OC	15.2%	nt	6.75µM*	nt	nt	nt
COc1ccc(C(=O)OCc2csc(C)n2)c(O)c1	1.8%	?	15.1µM*	?	?	0.8%
COc1ccc(-c2nc(-c3cccc(C)c3)no2)cc1OC	12.6µM*	?	4.26µM*	0.794µM*	4.47µM*	-0.2%
O=C(Nc1cccc(O)c1)C(=O)Nc1ccccn1	10µM*	?	1.51µM*	?	3.55µM*	4.47µM*
CCC1(C)Cc2ccccc2-c2nc3n(c(=O)c21)CCCCC3 (stereo not drawn)	-19.5%	8.3%	2.4%	-0.2%	-0.9%	-1.1%
Cc1cc(C)c2oc(-c3cccc(NC(=O)c4ccc(Br)o4)c3)nc2c1	15.6%	nt	?	nt	nt	nt
COc1cc(/C=N/NC(=O)CC2(C)OCCO2)cc(Br)c1O	-1.4%	0.9%	-1.8%	-3.6%	-1.5%	-0.7%
COc1cc(NC(=O)c2cc(-c3cccs3)on2)c(OC)cc1Cl	-0.1%	nt	0.7%	nt	nt	nt
COc1ccc(CN(Cc2nc3ccccc3c(=O)[nH]2)C(=O)c2ccco2)cc1	nt	-0.8%	-1.4%	-2.4%	1.2%	nt
CCCCCCSc1cccc(-c2nc3cc(C)ccn3c2NC2CCCCC2)c1	nt	-7.0%	-6.6%	-12.6%	-12.7%	nt
COc1cccc(NC(=O)c2ccc(CN3CCc4ccccc4C3)cc2)c1	nt	15.4%	19µM*	-8.4%	-21.0%	nt
Cc1cc(=O)n2[nH]c(C)c(-c3ccc(Cl)cc3)c2n1	-60.0%	-24.8%	11.3%	-4.3%	0.1%	-3.3%
